# Screens: PubChem BioAssay, National Center for Advancing Translational Sciences (NCATS)
# Compounds with a hit are over-represented: about 10% of the library has one in this group of screens.
# BAZ2B block: blocks human BAZ2B; Q9UIF8; AlphaScreen BAZ2B-H3K14Ac peptide displacement; Potency, µM (series often up to 114 µM), for the others: at the top dose activity change, negative = inhibition, hits mostly inhibitors; 4.4% of 360,000 active; AID 504333; further: potency means the concentration at half of the fitted maximal effect; on the % scale 0 is the no-effect control and ±100 the full control effect; nearly all actives have a fitted effect of over 60% in size
#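 BAZ2B 50 nM plus b-H3(5-23)K14Ac 50 nM, PBS pH 7.4/0.01% Tween-20, 30 min RT; compound added (max 110 uM), 30 min RT; streptavidin donor/Ni-chelate acceptor beads 10 ug/mL final, 20 min dark; AlphaScreen read.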
# G9a inh: inhibitors of human histone lysine methyltransferase G9a | G9a H3K9 monomethylation, AlphaScreen, 2 h | Potency, µM (doses to about 102 µM), for the others: at the top dose activity, negative = inhibition, actives largely listed as inhibitors | 8.8% of 350,000 active | Q96KQ7; further: potency means the concentration at half of the fitted maximal effect; on the % scale 0 is the no-effect control and ±100 the full control effect; nearly all actives have a fitted effect of over 75% in size
# Target sequence (Q96KQ7 913-1193 limits assumed): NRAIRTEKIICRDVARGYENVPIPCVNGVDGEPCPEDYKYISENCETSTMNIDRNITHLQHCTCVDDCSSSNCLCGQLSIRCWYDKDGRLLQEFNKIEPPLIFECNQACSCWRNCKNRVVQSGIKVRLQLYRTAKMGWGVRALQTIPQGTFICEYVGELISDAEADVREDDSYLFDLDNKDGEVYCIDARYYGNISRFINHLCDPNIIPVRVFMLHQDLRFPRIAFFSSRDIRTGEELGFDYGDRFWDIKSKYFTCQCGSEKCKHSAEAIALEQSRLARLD
#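 Readings reflect AlphaScreen signal from monomethyl-H3K9 antibody detection. HMT at 20 nM; substrate b-H3K9 500 nM; cofactor SAM 20 uM; 2 h RT reaction; compounds tested as titrations in qHTS with 15 min preincubation.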
# CtBP-E1A blk: inhibitors of CtBP/E1A interaction. 0.49% of 340,000 active. activity change, % (concentration not given with the values). AID 651724. AlphaScreen GST-E1A/His-CtBP binding, 1536-well; active compounds read low; in the data active means activity change below about -65%; inconclusive means mostly about -30% to -63%; further: on the % scale 0 is the no-effect control and ±100 the full control effect
#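 Homogeneous bead-based format: GST-tagged E1A captured on glutathione donor beads, His-tagged CtBP on nickel acceptor beads; compounds precede bead addition by 2 h at 37 °C.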
# JMJD2A Tudor: blocks the human JMJD2A Tudor domain; O75164; AlphaScreen JMJD2A-Tudor / H3K4me3 peptide binding; Potency, µM (titrated, usually from 114 µM), for the others: at the top dose activity change, negative = inhibition, actives largely listed as inhibitors; 4.4% of 390,000 active; AID 504339; further: potency means the concentration at half of the fitted maximal effect; on the % scale 0 is the no-effect control and ±100 the full control effect; nearly all actives have a fitted effect of over 50% in size
# Six1-Eya2 blk: blocks human Six1 binding to Eya2; Q15475+O00167; AlphaScreen GST-Six1/His-Eya2 binding, biochemical; active compounds read low; activity change, % (concentration not given with the values); 0.56% of 360,000 active; in the data active means activity change below about -65%; inconclusive means mostly about -30% to -63%; further: on the % scale 0 is the no-effect control and ±100 the full control effect
#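 Compounds are tested against tagged Six1 and Eya2 proteins bridged by glutathione donor and nickel acceptor beads; after a one-hour incubation at 37 °C without light, AlphaScreen emission is recorded.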
# HP1b binding inh: blocks HP1-beta chromodomain binding to methylated histone tails; Potency, µM (titrated, usually from 114 µM), without a hit: top-dose activity change, negative = inhibition, actives largely listed as inhibitors; AlphaScreen HP1-beta / biotin-H3K9me3 peptide binding; 0.56% of 390,000 active; P83916; further: potency means the concentration at half of the fitted maximal effect; nearly all actives have a fitted effect of over 70% in size
# Target sequence (P83916 whole entry, looked up): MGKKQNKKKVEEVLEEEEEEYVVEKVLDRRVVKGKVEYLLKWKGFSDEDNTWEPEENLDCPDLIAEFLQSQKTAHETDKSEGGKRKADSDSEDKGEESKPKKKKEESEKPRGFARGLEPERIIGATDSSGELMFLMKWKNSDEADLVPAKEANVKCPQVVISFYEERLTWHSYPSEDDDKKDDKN
#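 HP1-beta protein (50 nM final) preincubated 30 min at room temperature with biotinylated H3(1-18)K9me3 peptide (50 nM) in PBS pH 7.4, 0.01% Tween-20, then compound added for 30 min. AlphaScreen streptavidin donor/nickel chelate acceptor beads (10 ug/mL final), 30 min dark, luminescence read.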
# * = called active by the depositor; ? = inconclusive; / = not tested or not shown; [ ] = remark or other dose. Unless noted, the call rests on the fitted dose curve; in most records, active means well fitted inhibition curve with a large enough effect; inconclusive means small, poorly fitted or top-dose-only effect; inactive means no such curve, though single readings can be large or run the other way.
SMILES,BAZ2B block,G9a inh,CtBP-E1A blk,JMJD2A Tudor,Six1-Eya2 blk,HP1b binding inh
S=c1[nH]cc(-c2ccccc2)n1-c1cccc(Cl)c1,-33%,1.1µM*,-7,56µM*,-6,19%
Cc1ccccc1C(=O)N1CCC(C(=O)Nc2ccccc2N2CCCC2)CC1,1%,50µM*,-13,-28%,-9,-4%
CCn1c(-c2ccc(-c3ccccc3)cc2)c[nH]c1=S,-29%,?,-10,-36%,-13,21%
COc1ccc(C(=O)NNC(=O)Cc2nc3nc(C)cc(C)n3n2)cc1,-35%,0.35µM*,/,9%,2,43%
O=C1CCCC(=O)C1C(=O)C1CCN(S(=O)(=O)c2ccccc2)CC1,-13%,14%,2,56µM*,-1,?
COc1ccc(-c2nc3cnc(N4CCOCC4)nc3n(C[C@H]3CCCO3)c2=O)cc1,/,7%[0.501 µM],/,/,/,/
CCOCCCn1c(SCC(=O)Nc2ccccc2OC)nc2c(oc3ccccc32)c1=O,1%,7%[59 µM],/,-1%,/,21%
O=[N+]([O-])c1cc(C(F)(F)F)ccc1NCCc1c[nH]c2ccccc12,11µM*,?,-23,22µM*,?,?
CCOC(=O)c1c(C)[nH]c(N=Nc2ccc(C)cc2)c1C,45µM*,?,?,40µM*,?,?
Cc1ccc(C(=O)CCC(=O)Nc2ncccc2O)cc1,79µM*,-47%,-21,?,-8,6%
CCOCCCn1c(=S)[nH]c2cc(C(=O)NCCc3ccc(OC)c(OC)c3)ccc2c1=O,-1%,/,1,3%,2,53%
CC(C)OCCCNC(=O)CCCn1c(SCC(=O)c2ccc(Br)cc2)nc2c(sc3ccccc32)c1=O,-12%,9%[59 µM],/,-10%,/,16%
CC1CCN(CCCCOc2ccc([N+](=O)[O-])cc2)CC1,-33%,11µM*,6,79µM*,-4,5%
COc1ccc(NC(=S)N(CCCN2CCOCC2)Cc2cn(C)c3ccccc23)cc1OC,?,50µM*,0,-27%,-27,-3%
CC(C)CNS(=O)(=O)c1cc(C(=O)O)c(Cl)cc1Cl,-36%,?,15,1%[11.4 µM],3,19%
CN(C)c1ccc(CNC(=O)CCS(=O)(=O)c2ccc3c(c2)n(C)c(=O)c(=O)n3C)cc1,?,18µM*,14,?,20,-27%
CCc1nc(NCc2cccnc2)c2oc3ccccc3c2n1,-35%,50µM*,-6,-33%,-1,23%
CC(C)c1ccc(NC(=O)CSc2ncnc3c2sc2ccccc23)cc1,3%,7%[59 µM],/,-5%,/,33%
COc1ccc(CNC(=O)CN2C(=O)CCCc3ccccc32)cc1,-1%,-4%[59 µM],/,-7%,/,38%
COc1ccc(-c2oc3cccnc3c2C#CCO)cc1,-3%,50µM*,-15,-7%,-12,28%
COc1ccc2nc(SCC(N)=O)[nH]c2c1,4%,-25%[12.7 µM],12,-2%,-2,36%
C=CCc1ccc(OCC(O)CN2CCN(c3ccccc3OC)CC2)c(OC)c1 (stereo not given),?,-22%[2.33 µM],-3,-22%,-3,3%
Cc1ccc(NC(=O)CN2C(=O)C(c3ccccc3)=NC2(C)C)cc1C,0%,4%[59 µM],/,-19%,/,6%
CN(C)c1ccc(/C=C(/NC(=O)c2ccccc2)C(=O)NCCCn2ccnc2)cc1,35µM*,8%[0.0925 µM],/,-35%,-6,1%
CC1CCN(S(=O)(=O)c2ccc3c(c2)N(CC(=O)NCCN(C)C)C(=O)CS3)CC1,-7%,-28%[59 µM],/,-11%,/,27%
SMILES,BAZ2B block,G9a inh,CtBP-E1A blk,JMJD2A Tudor,Six1-Eya2 blk,HP1b binding inh
Cc1ccc(S(=O)(=O)NC(CC(N)=O)C(=O)O)cc1 (stereo not given),5%,16µM*,-3,?,0,14%
COc1ccc(Nc2ncnc3c2cnn3-c2ccc(C)cc2)cc1Cl,3%,0%[59 µM],/,0%,/,47%
CN(O)/C=C1\C(=O)Nc2ccccc21,-6%,50µM*,4,-28%,15,-9%
COc1cccc(C2CC(c3c(-c4ccccc4)c4cc(Cl)ccc4[nH]c3=O)=NN2S(C)(=O)=O)c1OC (stereo not given),-22%,40µM*,-8,-15%,-14,10%
Cc1oc(-c2ccc(Cl)cc2)nc1CSc1nnc(C)n2c1cc1sccc12,-13%,-2%[59 µM],/,0%,/,29%
C/C(=N\NC(=O)c1cc2ccccc2cc1O)c1ccc(C)o1,-10%,/,5,-33%,0,7%
Cc1cc(Cl)ccc1NNC(N)=S,-31%,20µM*,-4,-23%,-3,-7%
COc1cc(CN(C(=O)c2ccccc2)c2ccccn2)cc(OC)c1OC,-7%,1%[59 µM],/,-10%,/,27%
Cc1c(NC(=O)c2cc(-c3cccs3)nc3ccccc23)c(=O)n(-c2ccccc2)n1C,-32%,30%[59 µM],-19,-23%,-7,8%
OCCN1CCN(C(=S)c2ccc(Cl)c(Cl)c2)CC1,8%,2µM*,0,56µM*,?,?
Cc1nc2ccccn2c1-c1csc(Nc2cccc(C(=O)O)c2)n1,-10%,45µM*,-71*,-20%,?,11%
COc1ccc2ncc3c(-c4ccccc4)nn(-c4ccc(C)c(C)c4)c3c2c1,/,-19%[59 µM],/,?,/,14%
O=C1CC(c2nc(-c3ccccc3)no2)CN1c1ccc2c(c1)OCCO2 (stereo not given),-13%,1%[59 µM],/,-13%,/,27%
O=C(Nc1cccc(C(F)(F)F)c1)N1CC2CCCN2c2ccccc21 (stereo not given),28µM*,?,/,50µM*,/,?
O=C(CCCCn1c(=O)c2ccccc2n(Cc2ccccc2Cl)c1=O)NCCc1ccccc1,41%,27%[59 µM],/,-13%,/,60%
C/C(=N\Nc1ccc(Cl)c(C(=O)O)c1)c1ccc(N2CCOCC2)cc1,-11%,40µM*,-9,-28%,-8,-13%
